# PubChem BioAssay AID588511 (Johns Hopkins Ion Channel Center, 2011)
# In all, about 310,000 compounds went through this assay and about 3,600 (1.2%) were called active.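 Rule for the calls: active = ratio plate-corrected score three or more library SD toward inhibition, starting fluorescence score within five deviations; inactive = the rest.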 Many of the other results were omitted from the sample, so actives are more common in it than they were.
# Target: Anoctamin-1 (Mus musculus) (UniProt Q8BHY3)
# Sequence (Q8BHY3 whole entry, looked up): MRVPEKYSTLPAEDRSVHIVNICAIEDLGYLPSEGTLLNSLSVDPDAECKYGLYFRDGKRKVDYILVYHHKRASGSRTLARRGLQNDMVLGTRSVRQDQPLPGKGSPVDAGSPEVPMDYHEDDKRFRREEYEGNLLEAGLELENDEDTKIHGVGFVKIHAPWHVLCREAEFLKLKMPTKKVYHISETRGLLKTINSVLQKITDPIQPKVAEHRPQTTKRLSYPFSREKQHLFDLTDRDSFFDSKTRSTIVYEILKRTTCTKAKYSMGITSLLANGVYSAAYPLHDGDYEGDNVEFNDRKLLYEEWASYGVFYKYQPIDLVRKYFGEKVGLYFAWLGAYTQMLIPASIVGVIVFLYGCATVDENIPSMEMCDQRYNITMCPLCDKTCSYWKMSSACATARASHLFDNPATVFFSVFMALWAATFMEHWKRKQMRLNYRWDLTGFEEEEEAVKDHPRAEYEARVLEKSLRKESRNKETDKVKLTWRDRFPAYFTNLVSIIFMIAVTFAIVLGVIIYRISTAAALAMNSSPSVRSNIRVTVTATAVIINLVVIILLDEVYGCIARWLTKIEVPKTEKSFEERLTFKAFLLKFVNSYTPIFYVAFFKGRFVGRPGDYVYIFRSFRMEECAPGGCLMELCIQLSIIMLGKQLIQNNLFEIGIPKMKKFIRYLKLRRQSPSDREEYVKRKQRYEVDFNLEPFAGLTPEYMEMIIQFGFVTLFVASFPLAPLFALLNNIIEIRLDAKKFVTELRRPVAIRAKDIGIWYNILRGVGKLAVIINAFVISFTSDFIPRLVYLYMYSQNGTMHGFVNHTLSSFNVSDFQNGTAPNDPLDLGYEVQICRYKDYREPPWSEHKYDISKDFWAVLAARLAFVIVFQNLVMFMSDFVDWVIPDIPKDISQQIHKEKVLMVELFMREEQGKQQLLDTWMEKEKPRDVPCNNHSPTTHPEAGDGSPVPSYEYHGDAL
# Test: TMEM16A chloride channel inhibitors, primary screen, cell-based, HTS (AID 588511);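 for normalized B-score (activity score, 25-100; higher = stronger inhibition): score derived from kinetic fluorescence span divided by baseline fluorescence per well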
# Conditions: HEK293 TMEM16A/YFP iodide influx fluorescence, ionomycin; at 10 µM
row,SMILES,"normalized B-score (activity score, 25-100; higher = stronger inhibition)"
1,CCOc1ccc(-c2noc(CCC(=O)NC3CCCC3)n2)cc1OC,inactive
2,CCOc1ccc(/C=C/C(=O)OCC(=O)c2ccccc2OC)cc1OC,inactive
3,O=S(=O)(N1CCCCC1)N1CCNCC1,inactive
4,Cc1ccc(OCCCC(=O)Nc2ccc(S(=O)(=O)Nc3cc(C)nc(C)n3)cc2)cc1,inactive
5,CCCCCCCCCCOC(=O)Cn1c(COc2ccc(C)cc2)[n+](C)c2ccccc21,25 (active)
6,O=S(=O)(Nc1ccccc1Br)c1cccs1,inactive
7,O=C(Nc1ncc([N+](=O)[O-])s1)C1COc2ccccc2O1 (centres undefined),25 (active)
8,CC(=O)N(c1ccc2oc(=O)sc2c1)S(=O)(=O)c1ccc(C)cc1,inactive
9,Cc1ccc(S(=O)(=O)N2[C@@H](c3ccccc3F)C(C(=O)O)=CC[C@H]2c2ccc(Cl)cc2)cc1,inactive
10,COc1cccc(OC)c1C(=O)N1CCN(Cc2cccnc2)CC1,inactive
11,COc1ccc(C(=O)CCc2ccccc2O)c(OC)c1,inactive
12,Cc1ccc(-n2ncc3c(=O)[nH]cnc32)c(C)c1,inactive
13,Cc1cc(C)cc(NC(=O)Cn2cnc3c(nnn3Cc3ccc(F)cc3)c2=O)c1,inactive
14,Cc1ccccc1S(=O)(=O)N1[C@@H](c2cccc(Cl)c2)C(C(=O)O)=CC[C@H]1c1ccc(Cl)cc1,100 (active)
15,CCC(=O)Nc1nc2ccccc2n1Cc1ccccc1C,inactive
16,CCC1SC2=NCCN2C1(O)c1ccc(Cl)cc1 (centres undefined),inactive
17,O=c1ccc2cc(S(=O)(=O)NCCCc3ccccc3)ccc2[nH]1,inactive
18,CCN(CC)CCCNC(=O)CCn1nc(-c2ccc(Cl)cc2)ccc1=O,inactive
19,O=C(Nc1ccc(-c2ccc3nncn3n2)cc1)C1CCCCC1,inactive
20,Cc1cc(C)cc(N(CC(=O)NC2CCCC2)C(=O)CCC(=O)Nc2cc(C)on2)c1,inactive
21,CCOC(=O)N1CCN(C(=O)c2ccc(S(=O)(=O)Nc3cccc(C(F)(F)F)c3)cc2)CC1,inactive
22,CCOC(=O)c1cc(NC(=O)c2ccc(Cl)cc2)c(=O)oc1-c1ccccc1,inactive
23,Cn1nnnc1SCC(=O)Nc1nc2ccccc2s1,inactive
24,O=C(CSc1nc(-c2ccccc2)cs1)Nc1cccc([N+](=O)[O-])c1,100 (active)
25,COc1ccc(C(=O)N2CCCCC2C(=O)Nc2ccc(-n3nc(C)cc3C)cc2)o1 (centres undefined),inactive
26,Cc1cc(C)cc(NS(=O)(=O)c2ccc(F)cc2)c1,inactive
27,CCOC(=O)c1oc2ccccc2c1NC(=O)c1cccs1,25 (active)

row,SMILES,"normalized B-score (activity score, 25-100; higher = stronger inhibition)"
1,O=C(Cc1c(F)cccc1Cl)Nc1ccc(-n2cnnn2)cc1,inactive
2,Cc1ccccc1OCC(=O)NNC(=O)c1cc(S(=O)(=O)N(C)C)ccc1N1CCCC1,inactive
3,CC(=O)Nc1ccc(OC(=O)COc2ccc(Br)cc2)cc1,inactive
4,Cc1ccc(S(=O)(=O)NC(=O)Nc2nc(-c3ccc(F)c(F)c3)cs2)cc1,inactive
5,Cc1cc(C(F)F)n2nc(C(=O)Nc3ccc(S(=O)(=O)NC45CC6CC(CC(C6)C4)C5)cc3)nc2n1,inactive
6,COc1ccc(-c2nc(SCC(=O)N3CCCC3)n[nH]2)cc1,inactive
7,O=C(CSc1nnc(-c2cccnc2)n1Cc1ccco1)c1ccc(Cl)c(Cl)c1,inactive
8,Cc1onc(-c2ccccc2)c1C(=O)NNC(=S)NC(=O)c1ccc(F)cc1,inactive
9,CC1(C)C=C2[C@H]3CC[C@@H]4[C@@]5(C)CCC(=O)C(C)(C)[C@@H]5CC[C@@]4(C)[C@]3(C)CC[C@@]2(C(=O)O)CC1,100 (active)
10,S=C(NCc1ccco1)Nc1ccc2c(c1)OCCO2,inactive
11,O=C(Nc1ccc(NC(=O)c2ccccc2F)cc1)c1ccccc1F,inactive
12,O=c1[nH]c(SCc2ccccc2)nnc1-c1ccccc1,inactive
13,COc1cccc(-n2c(SCC(=O)NC3CCCCC3)nc3n[nH]c(C)c3c2=N)c1,inactive
14,CCC1(C)Cc2c(sc3[nH]c(=S)n(Cc4ccccc4)c(=O)c23)CO1 (centres undefined),inactive
15,CCOc1ccc(NC(=O)c2ccccc2NS(C)(=O)=O)cc1,inactive
16,COc1ccc(NS(=O)(=O)c2ccc(C)c(C(=O)NNC(=O)c3csc(N4CCOCC4)n3)c2)cc1,inactive
17,CCOC(=O)c1cc2cc(-c3c(C(=O)OCC)oc4cc(O)cc(O)c4c3=O)ccc2o1,100 (active)
18,Cc1noc(C)c1CSc1nc2cc(S(=O)(=O)N3CCOCC3)ccc2o1,inactive
19,COc1ccc(Cc2nnc(SCC(=O)c3cccc([N+](=O)[O-])c3)n2C)cc1,inactive
20,Cc1cccc(N=C2SC(C)CN2C(=O)CN2C(=O)NC3(CCCC3)C2=O)c1 (centres undefined),inactive
21,CSc1nsc(NC(=O)Nc2ccccc2)n1,100 (active)
22,CCOC(=O)C1CCN(c2ncnc3c2c(-c2ccccc2)cn3-c2ccc(C)cc2)CC1,inactive
23,CN(C(=O)COC(=O)c1ccc(Br)o1)c1c(N)n(Cc2ccccc2)c(=O)[nH]c1=O,inactive
24,COc1cc(Cl)c(C)cc1NC(=O)CSc1nnc(-c2cccnc2)n1Cc1ccco1,inactive
25,COc1ccccc1CNS(=O)(=O)c1ccc2c(c1)NC(=O)CS2,inactive
26,NC(=O)c1oc2ccccc2c1NC(=O)Cc1ccccc1,inactive
27,CCCCCC(O)c1cccc(OCc2ccc3ccccc3n2)c1 (centres undefined),100 (active)
